Assay outcomes deposited in PubChem by National Center for Advancing Translational Sciences (NCATS).
In the library only some 7.5% were active in any assay of this set; here they are far more common.
SMN2 splice up = enhancers of SMN2 splice variant expression. HEK293 SMN2-luciferase splicing reporter, luminescence, 30-36 h. Potency, µM (highest dose often 46.1 µM), for the others: top-dose activity change, positive = activation, most hits filed as activators. 210,000 tested, 2.8% active. AID 1458; also: % of control where 0% means no effect; nearly all actives have a fitted effect of over 55% in size
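qHTS luciferase splicing reporter: luminescence rises when SMN2 exon 7 is included in transfected HEK293 cells. Compound exposure lasted 30-36 h at 37C, with 4.5 mM final sodium butyrate as control, followed by a ONE-Glo read.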
FLuc counter = inhibits or activates purified firefly luciferase, miR-21 counter-screen; purified FLuc, Km substrates, luminescence inhibition; AID 588342; Potency, µM (top dose mostly 57.5 µM), inactives show at the highest dose activity change, negative = inhibition, most hits filed as inhibitors; P08659; 360,000 tested, 6.9% active;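 also: plate controls were vehicle for no effect and reference inhibitor for full effect; nearly all actives have a fitted effect of over 55% in size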
Target sequence (P08659 whole entry, looked up): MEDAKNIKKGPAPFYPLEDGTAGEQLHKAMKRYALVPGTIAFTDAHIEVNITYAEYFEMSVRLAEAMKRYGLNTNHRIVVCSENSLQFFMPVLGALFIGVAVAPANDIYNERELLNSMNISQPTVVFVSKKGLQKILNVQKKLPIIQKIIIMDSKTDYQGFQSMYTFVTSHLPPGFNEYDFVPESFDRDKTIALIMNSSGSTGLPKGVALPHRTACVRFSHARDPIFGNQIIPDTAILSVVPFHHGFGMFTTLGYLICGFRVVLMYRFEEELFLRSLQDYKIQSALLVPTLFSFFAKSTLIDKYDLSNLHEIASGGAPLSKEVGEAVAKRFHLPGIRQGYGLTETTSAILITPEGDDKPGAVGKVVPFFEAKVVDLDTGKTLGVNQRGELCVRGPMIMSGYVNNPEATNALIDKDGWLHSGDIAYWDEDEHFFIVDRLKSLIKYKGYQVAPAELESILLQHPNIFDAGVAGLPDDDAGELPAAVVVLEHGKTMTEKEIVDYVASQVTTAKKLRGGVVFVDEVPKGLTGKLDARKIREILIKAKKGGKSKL
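Purified P. pyralis luciferase, 10 nM final, with Km-level 10 uM D-luciferin and 10 uM ATP in 50 mM Tris acetate pH 7.5, 10 mM Mg acetate, 0.01% Tween-20, 0.05% BSA; 6-point qHTS titration about 60 µM downward; luminescence read.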
NPC1 promoter act = activators of NPC1 promoter. Huh7 NPC1 promoter luciferase reporter, 24 h. Potency, µM (titrated, usually from 9.22 µM), for inactives: at the highest dose activation, hits mostly activators. 320,000 tested, 2.4% active. AID 485313; also: % of control where 0% means no effect; nearly all actives have a fitted effect of over 60% in size
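Luminescence from an NPC1 promoter-driven luciferase reporter in stably transfected Huh7 cells was measured after 24 h compound treatment at 37 °C, followed by 10 min ambient incubation with luciferase detection reagent.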
Luc counter = Kinase-Glo luciferase inhibition (counter-screen) | 200,000 tested, 0.28% active | Potency, µM (doses to about 38.3 µM), inactives show at the top dose activity change, negative = inhibition, most hits filed as inhibitors | AID 1379 | Q27757 | Kinase-Glo luciferase, ATP luminescence, 8 min; also: % is scaled to controls: 0 for no effect and ±100 for the full control effect; nearly all actives have a fitted effect of over 60% in size
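Substrate mix (final 50 mM imidazole pH 7.2, 50 mM KCl, 7 mM MgCl2, 10 uM ATP, 0.01% Tween 20, 0.05% BSA) plus pin-tool compound, then Kinase-Glo detection mix; 8 min ambient, luminescence read.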
ELG1 genotoxic = inducers of genotoxicity in HEK293T ELG1-luciferase cells. HEK293T ELG1-luciferase reporter, luminescence, 16 h. Potency, µM (doses to about 46 µM), inactives show top-dose activity change, positive = activation, actives largely listed as activators. 330,000 tested, 1.3% active. AID 504466; also: % of control where 0% means no effect; nearly all actives have a fitted effect of over 60% in size
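Step 1: seed 2,000 HEK293T ELG1-luciferase cells per well. Step 2: add compound or DMSO, incubate 16 hr at 37 °C. Step 3: ONE-Glo, 30 min at room temperature, read luminescence.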
Rab9 prom act = Rab9 promoter activation; Huh7 Rab9 promoter-luciferase reporter, luminescence, 24 h; Potency, µM (top dose mostly 9.22 µM), for inactives: top-dose activation, negative = inhibition, hits mostly activators; 320,000 tested, 2.8% active; also: % of control where 0% means no effect; nearly all actives have a fitted effect of over 60% in size
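Luciferase signal after 10 min detection reagent at ambient indicates Rab9 promoter upregulation; stably transfected Huh7 cells were treated 24 h with compound in DMSO at 37 °C, 5% CO2.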
An asterisk follows results filed as active; ? = inconclusive; · = not tested or not shown; [ ] = another dose, or the depositor's remark. Calls follow the shape of the dose curve; as a rule, active = well fitted curve in the direction sought with a large enough effect; inconclusive = small, poorly fitted or top-dose-only effect, or another doubt; inactive = no such curve, though single readings can be large; an effect the other way counts as inactive or inconclusive. Potency is read from the fitted curve at half-maximal effect.

SMILES	SMN2 splice up	FLuc counter	NPC1 promoter act	Luc counter	ELG1 genotoxic	Rab9 prom act
CCOc1ccc2nc(NC(=O)c3ccco3)sc2c1	·	0.675µM*	0.316µM*	·	1.3µM*	0.316µM*
C=C1c2cccc(O)c2C(O)=C2C(=O)[C@@]3(O)C(O)=C(C(N)=O)C(=O)[C@@H](N(C)C)[C@@H]3[C@@H](O)[C@H]12	4.3%[20.6 µM]	·	·	-4.4%[17.1 µM]	·	·
Cc1ccc(/C=C/C(=O)Nc2cc(S(N)(=O)=O)ccc2O)cc1	2.2%	15.1µM*	4.4%	-2.3%	0.9%	17.2%
COc1cccc(CNC(=O)c2ccc(NC(=O)N3CCCCc4ccccc43)cc2)c1OC	·	0.7%	·	·	·	·
CCN1c2ccccc2-c2nc(SCC(=O)NCc3ccccc3)ncc2S1(=O)=O	·	-2.5%	·	·	·	·
Cc1ccc(-c2nc3ccccc3s2)cc1NC(=O)c1ccc2c(c1)OCO2	-4.2%	4.78µM*	11.4%	0.0%	-1.1%	-3.1%
CCOn1c(=O)c(-c2ccc(Br)cc2)[n+]([O-])c2ccccc21	·	3.3%	1.3%	·	-0.7%	0.3%
O=C(NNC(=S)Nc1ccccc1)NNC(=S)Nc1ccccc1	2.5%	6.1%	-13.7%	-3.4%	-4.8%	1.4%
Nc1c(C(=O)Nc2nc3ccccc3s2)sc2nc(-c3cccs3)ccc12	?	2.39µM*	?	-7.6%	?	?
N#C/C(=C\c1ccc(N2CCOCC2)o1)c1nc2ccccc2[nH]1	0.562µM*	0.426µM*	0.708µM*	-25.6%	?	0.501µM*
CC(C)COC[C@H](CN(Cc1ccccc1)c1ccccc1)N1CCCC1	-11.1%[20.6 µM]	·	·	-1.4%[17.1 µM]	·	·
Cc1c(C(=O)O)oc2c(F)cccc12	7.1%	-19.7%	-3.2%	2.9%	0.4%	-3.4%
Cc1ccc(-n2nc3ccc(N)cc3n2)cc1Cl	·	0.675µM*	?	·	?	?
CCCOc1ccc(C(=O)Nc2cccnc2)cc1	·	10.7µM*	2.82µM*	·	10.3µM*	?
N#Cc1cc([N+](=O)[O-])c2sc(C(N)=O)[n+]([O-])c2c1	·	·	-14.1%[46.1 µM]	·	·	-2.3%[46.1 µM]
Cc1cc(NS(=O)(=O)c2ccc(NC(=O)Cc3ccc(Cl)c(Cl)c3)cc2)no1	·	-0.2%	-5.3%	·	6.8%	-5.1%
CCN(CC(=O)Nc1ccccc1C(F)(F)F)C(=O)c1oc2ccc(OC)cc2c1C	·	16.9µM*	6.4%	·	?	-1.7%
COc1ccccc1C(=O)NC(=O)COC(=O)C1CCC1	·	8.49µM*	-2.8%	·	-3.9%	0.4%
CC(C)(C)C(=O)OCc1nc(-c2ccc(F)cc2)cs1	·	1.35µM*	?	·	17.9%	2.51µM*
COc1ccccc1OCC(=O)Nc1ccc(S(=O)(=O)Nc2cc(C)on2)cc1	·	1.2%	-0.2%	·	2.1%	0.0%
O=C(CCCc1cccs1)Nc1ccc2c(c1)OCO2	14.1µM*	10.7µM*	2.24µM*	-3.0%	?	2.82µM*
Cc1ccc(CNS(=O)(=O)c2cc(C(=O)Nc3cccc(C(F)(F)F)c3)ccc2F)cc1	·	1.8%	·	·	·	·
Cc1ccc(N/C=C/c2onc(C)c2[N+](=O)[O-])cc1	·	0.601µM*	2.51µM*	·	1.3µM*	0.631µM*
O=C(Nc1nc2c(s1)CN(Cc1ccccc1)CC2)C1CCC1	?	23.9µM*	?	0.6%	?	4.47µM*
O=C(c1ccccc1)n1nc(-c2ccc(Cl)cc2)nc1NCc1ccco1	?	1.6%	·	·	·	·
SMILES	SMN2 splice up	FLuc counter	NPC1 promoter act	Luc counter	ELG1 genotoxic	Rab9 prom act
Cc1ccc(NC(=O)C2CCN(S(=O)(=O)c3c(C)noc3C)CC2)cc1	-12.0%	0.8%	·	·	·	·
COC(=O)c1cc(Cl)c(NC(=O)c2cc3ccccc3o2)cc1OC	5.4%	-5.9%	?	-0.3%	0.0%	1.78µM*
CCC(=O)Nc1nc(-c2ccccc2)ns1	11.2µM*	15.1µM*	3.98µM*	2.9%	13.6%	2µM*
COc1ccc2c(CNCc3cccs3)c(C(=O)O)n(Cc3cccc(F)c3)c2c1	·	-15.5%	·	·	·	·
Clc1ccc(Cc2nn3c(Cn4nnc5ccccc54)nnc3s2)cc1	-23.7%	-5.7%	-1.2%	2.8%	-5.6%	-0.2%
O=c1c2ccccc2nc(/C=C/c2ccc3c(c2)OCO3)n1CCCO	-15.8%	?	14.0%	-3.6%	1.7%	12.8%
O=[N+]([O-])c1ccc(-c2nc(Nc3cccc(O)c3)c3ccccc3n2)cc1	·	-4.4%	-3.8%	·	-14.4%	-3.8%[1.84 µM]
COc1ccc(Nc2c3c(nc4ccc(NC(=O)/C=C/c5cccc(OC)c5OC)cc24)CCCC3)cc1OC	-99.4%	9.7%	·	·	·	·
O=C(Nc1cccnc1)C1COc2ccccc2O1 (stereo not given)	-4.9%	-2.6%	0.1%	-6.8%	1.3%	-2.7%
CCCn1nc(NS(=O)(=O)c2cccc3nonc23)c2cc3cc(C)ccc3nc21	·	10.7µM*	18.2%	·	12.0%	7.6%
Cc1ccc(-c2ccc(=O)n(CC(=O)NC(C)c3ccccc3)n2)cc1 (stereo not given)	·	0.0%	·	·	·	·
Cc1ccc(C(=O)O/N=C(\N)c2nonc2N)cc1	18.1%	0.477µM*	3.0%	11.2µM*	?	10.8%
O=C(CSc1nnc(NC(=O)c2ccccc2Cl)s1)Nc1ccc2c(c1)oc1ccccc12	35.5µM*	0.953µM*	3.55µM*	-10.2%	?	?
CCN(C(=O)c1oc2ccc(S(=O)(=O)N3CCCCCC3)cc2c1C)c1ccccc1	·	0.8%	·	·	·	·
CCOc1ccc(OCC(=O)NCCS(=O)(=O)N2CCN(c3ccccc3F)CC2)cc1	·	-6.4%	·	·	·	·
COC(=O)c1ccccc1NC(=O)CN1CCC(C(=O)c2ccc3c(c2)OCCO3)CC1	-32.0%	-19.3%	-4.3%	11.1%	-11.0%	-1.6%
COc1ccc(C(=O)N/N=C/C(=O)c2ccccc2)cc1	·	1.51µM*	2.51µM*	·	10.3µM*	?
COc1ccc2c(c1)NC(c1ccc(OCC(C)C)cc1)=NC(c1ccncc1)=N2	3.1%	-7.1%	·	·	·	·
O=C(COc1cccc(Cl)c1)N1CCC(c2nc3ccccc3o2)CC1	·	-10.2%	·	·	·	·
CCOC(=O)c1ccc2nc(NC(=O)c3ccco3)sc2c1	2.24µM*	2.69µM*	0.891µM*	-15.8%	?	0.708µM*
CCc1cc(=S)n2c([nH]c3ccccc32)c1C#N	·	23.9µM*	0.0%	·	-16.7%	-8.3%
CC(=O)CSc1nc(-c2ccccc2)c(-c2ccccc2)o1	·	2.7%	-0.3%	·	-0.5%	-0.9%
COc1ccccc1/C=C1\SC(=S)N(CCC(=O)Nc2nnc(C)s2)C1=O	·	-0.4%	-2.7%	·	?	2.1%
C/C(=N\Nc1nnc(-c2ccccc2)c(-c2ccccc2)n1)c1cccc([N+](=O)[O-])c1	8.0%	13.5µM*	29.1%	-6.9%	20.6µM*	-0.4%
CCOc1ccc(CCNC(=O)CN2C(=O)COc3ccc(S(=O)(=O)N4CCC(C)CC4)cc32)cc1	-3.9%	-6.4%	·	·	·	·
